{"source": "the supplement of paper PMC13380429"}
{"test_system": "Vero E6 infected with SARS-CoV-2", "experiment": "morphology score (similarity to uninfected cells); higher = more like uninfected cells", "settings": "24 h"}
{"compound": "CC(C)(C)[C@]1(O)CCN2C[C@H]3c4ccccc4CCc4cccc(c43)[C@@H]2C1", "note": "[butaclamol] (10 µM)", "morphology score": 0.273}
{"compound": "CC(C)(C)NC(=O)[C@@H]1CN(Cc2cccnc2)CCN1C[C@@H](O)C[C@@H](Cc1ccccc1)C(=O)N[C@H]1c2ccccc2C[C@H]1O", "note": "[indinavir] (10 µM)", "morphology score": 0.0426}
{"compound": "O=c1cc(N2CCOCC2)oc2c(-c3cccc4c3sc3ccccc34)cccc12", "note": "(0.833333 µM)", "morphology score": 0.352}
{"compound": "O=c1nc2ccccc2c2n1CC(CN1CCN(c3ccccc3)CC1)N2", "note": "(stereo not given) (10 µM)", "morphology score": 0.221}
{"compound": "CC(=O)N1CCN(c2ccc(OC[C@@H]3CO[C@@](Cn4ccnc4)(c4ccc(Cl)cc4Cl)O3)cc2)CC1", "note": "(racemic) [ketoconazole] (10 µM)", "morphology score": 0.0784}
{"compound": "O=c1[nH]c2ccccc2n1C1CCN(CCOc2ccccc2)CC1", "note": "[oxiperomide] (0.833333 µM)", "morphology score": -0.0147}
{"test_system": "Vero E6 infected with SARS-CoV-2", "experiment": "SARS-CoV-2 infection rate relative to infected DMSO; higher = more infection, active = 60 or less", "settings": "24 h"}
{"compound": "CC[C@H](C)[C@H](NC(=O)[C@H](Cc1ccc(O)cc1)NC(=O)[C@@H](NC(=O)[C@H](CCCNC(=N)N)NC(=O)[C@@H](N)CC(=O)O)C(C)C)C(=O)N[C@@H](Cc1c[nH]cn1)C(=O)N1CCC[C@H]1C(=O)O", "note": "(10 µM)", "SARS-CoV-2 infection rate": "104% (inactive)"}
{"compound": "C(#Cc1nc2ncccc2nc1OCCN1CCCC1)c1ccccc1", "note": "(0.833333 µM)", "SARS-CoV-2 infection rate": "86% (inactive)"}
{"compound": "O=c1cc(-c2ccc(O)cc2)oc2cc(O)cc(O)c12", "note": "[apigenin] (10 µM)", "SARS-CoV-2 infection rate": "104% (inactive)"}
{"compound": "CC(C)c1cccc2c1OC(C(C)C)C(=S)N2CC(=O)O", "note": "(stereo not given) (10 µM)", "SARS-CoV-2 infection rate": "102% (inactive)"}
{"compound": "O=C(N[C@H]1CN2CCC1CC2)c1ccc2c(c1)OCCO2", "note": "(10 µM)", "SARS-CoV-2 infection rate": "100% (inactive)"}
{"compound": "C=CCNc1ncnc2ccc(Br)cc12", "note": "(10 µM)", "SARS-CoV-2 infection rate": "101% (inactive)"}
{"compound": "CCCN(CCC)C1Cc2cc(OC)c(OC)cc2C1", "note": "(10 µM)", "SARS-CoV-2 infection rate": "109% (inactive)"}
{"compound": "C=Cc1cc(O)cc2nc(-c3ccc(O)c(F)c3)oc12", "note": "[prinaberel] (10 µM)", "SARS-CoV-2 infection rate": "96.5% (inactive)"}
{"compound": "C[N+]1([O-])[C@@H]2CC[C@H]1C[C@@H](OC(=O)C(CO)c1ccccc1)C2", "note": "(stereo not given in full) [atropine-oxide] (10 µM)", "SARS-CoV-2 infection rate": "106% (inactive)"}
{"compound": "CC(=O)N[C@H]1[C@H]([C@H](O)[C@H](O)CO)OC(C(=O)O)=C[C@@H]1NC(=N)N", "note": "[zanamivir] (10 µM)", "SARS-CoV-2 infection rate": "108% (inactive)"}
{"compound": "CCCCCCCCCCCCCCC[C@@H](O)[C@@H](N)CO", "note": "[safingol] (10 µM)", "SARS-CoV-2 infection rate": "117% (inactive)"}
{"compound": "C/C1=C/C[C@@H](/C(C)=C/c2csc(C)n2)OC(=O)C[C@H](O)C(C)(C)C(=O)[C@H](C)[C@@H](O)[C@@H](C)CCC1", "note": "[epothilone-D] (0.833333 µM)", "SARS-CoV-2 infection rate": "107% (inactive)"}
{"compound": "O=C(O)c1cc(/N=N/c2ccc(O)c(C(=O)O)c2)ccc1O", "note": "[olsalazine] (10 µM)", "SARS-CoV-2 infection rate": "104% (inactive)"}
{"compound": "CCCC(C)(COC(N)=O)COC(=O)NC(C)C", "note": "(stereo not given) (10 µM)", "SARS-CoV-2 infection rate": "116% (inactive)"}
{"compound": "CC(=O)OCC(=O)[C@@]1(O)CC[C@H]2[C@@H]3CCC4=CC(=O)CC[C@]4(C)[C@@]3(F)[C@@H](O)C[C@@]21C", "note": "(10 µM)", "SARS-CoV-2 infection rate": "99.5% (inactive)"}
{"compound": "CC(=O)[C@H]1CC[C@H]2[C@@H]3CC[C@H]4C[C@H](O)CC[C@]4(C)[C@H]3C(=O)C[C@]12C", "note": "[alfaxalone] (10 µM)", "SARS-CoV-2 infection rate": "112% (inactive)"}
{"compound": "CCCCC1C(=O)N(c2ccccc2)N(c2ccccc2)C1=O", "note": "[phenylbutazone] (10 µM)", "SARS-CoV-2 infection rate": "97.5% (inactive)"}
{"compound": "COc1cc(N2CCN(C(C)=O)CC2)ccc1Nc1ncc(Cl)c(Nc2ccc(N3CCN(C(C)=O)CC3)cc2OC)n1", "note": "(10 µM)", "SARS-CoV-2 infection rate": "114% (inactive)"}
{"compound": "O=C(Nc1cccc(C(F)(F)F)c1)Nc1ccc(Br)cc1-c1nnn[nH]1", "note": "(10 µM)", "SARS-CoV-2 infection rate": "108% (inactive)"}
{"compound": "O=C(Nc1cccc2cccnc12)c1ccc(N2C(=O)[C@@H]3[C@H](C2=O)[C@@H]2C=C[C@H]3C2)cc1", "note": "[endo-IWR-1] (10 µM)", "SARS-CoV-2 infection rate": "98.5% (inactive)"}
{"compound": "CC(=O)Nc1nc2c(Oc3cc(-c4ccc(C(F)(F)F)cc4)ncn3)cccc2s1", "note": "(10 µM)", "SARS-CoV-2 infection rate": "108% (inactive)"}
{"compound": "c1ccc(-c2ccc(CNc3nc(-c4ccccn4)nnc3-c3ccccc3)cc2)cc1", "note": "(10 µM)", "SARS-CoV-2 infection rate": "114% (inactive)"}
{"compound": "C[C@@H](NC(=O)CCc1nc2ccccc2c(=O)[nH]1)c1ccccc1", "note": "(10 µM)", "SARS-CoV-2 infection rate": "95.5% (inactive)"}
{"compound": "CC(C)(O)c1ccccc1CC[C@@H](SCC1(CC(=O)O)CC1)c1cccc(/C=C/c2ccc3ccc(Cl)cc3n2)c1", "note": "[montelukast] (10 µM)", "SARS-CoV-2 infection rate": "92.5% (inactive)"}
{"compound": "CCn1cc(C(=O)O)c(=O)c2ccc(C)nc21", "note": "[nalidixic-acid] (10 µM)", "SARS-CoV-2 infection rate": "106% (inactive)"}
{"compound": "Cc1ccc(NC2=NCCN2)c(Cl)c1", "note": "[tolonidine] (10 µM)", "SARS-CoV-2 infection rate": "98.5% (inactive)"}
{"compound": "CCC(=O)OCN1C(=O)C=CC1=O", "note": "(10 µM)", "SARS-CoV-2 infection rate": "97% (inactive)"}
{"compound": "NC(=O)c1ncn([C@@H]2O[C@H](CO)[C@@H](O)[C@H]2O)c1O", "note": "[mizoribine] (10 µM)", "SARS-CoV-2 infection rate": "112% (inactive)"}
{"compound": "Cc1cccc2c1CC[C@H](CN1CCC(c3c(Cl)cccc3Cl)CC1)C[C@@H]2O", "note": "(0.833333 µM)", "SARS-CoV-2 infection rate": "98% (inactive)"}
{"compound": "Cn1nccc1Nc1nccc(-c2ccn([C@H](CO)c3ccc(Cl)c(F)c3)c(=O)c2)n1", "note": "(0.833333 µM)", "SARS-CoV-2 infection rate": "106% (inactive)"}
{"compound": "CCOc1c2c(c(OCC)c3ccccc13)C(=O)N(c1ccc(CC(=O)NS(=O)(=O)c3ccccc3)cc1)C2", "note": "(10 µM)", "SARS-CoV-2 infection rate": "104% (inactive)"}
{"compound": "COC(=O)C1=C(C)NC(C)=C(C(=O)OC/C=C/c2ccccc2)C1c1cccc([N+](=O)[O-])c1", "note": "(stereo not given) [pranidipine] (10 µM)", "SARS-CoV-2 infection rate": "107% (inactive)"}
{"compound": "Fc1ccc(C(OCCN2CCN(CCCc3ccccc3)CC2)c2ccc(F)cc2)cc1", "note": "[vanoxerine] (0.833333 µM)", "SARS-CoV-2 infection rate": "86% (inactive)"}
{"compound": "CC(C)(C)[C@]1(O)CCN2C[C@H]3c4ccccc4CCc4cccc(c43)[C@@H]2C1", "note": "[butaclamol] (10 µM)", "SARS-CoV-2 infection rate": "101% (inactive)"}
{"compound": "CC(C)(C)NC(=O)[C@@H]1CN(Cc2cccnc2)CCN1C[C@@H](O)C[C@@H](Cc1ccccc1)C(=O)N[C@H]1c2ccccc2C[C@H]1O", "note": "[indinavir] (10 µM)", "SARS-CoV-2 infection rate": "110% (inactive)"}
{"compound": "O=c1cc(N2CCOCC2)oc2c(-c3cccc4c3sc3ccccc34)cccc12", "note": "(0.833333 µM)", "SARS-CoV-2 infection rate": "68% (inactive)"}
{"compound": "O=c1nc2ccccc2c2n1CC(CN1CCN(c3ccccc3)CC1)N2", "note": "(stereo not given) (10 µM)", "SARS-CoV-2 infection rate": "93% (inactive)"}
{"compound": "CC(=O)N1CCN(c2ccc(OC[C@@H]3CO[C@@](Cn4ccnc4)(c4ccc(Cl)cc4Cl)O3)cc2)CC1", "note": "(racemic) [ketoconazole] (10 µM)", "SARS-CoV-2 infection rate": "108% (inactive)"}
{"compound": "O=c1[nH]c2ccccc2n1C1CCN(CCOc2ccccc2)CC1", "note": "[oxiperomide] (0.833333 µM)", "SARS-CoV-2 infection rate": "104% (inactive)"}
